Over roughly 16,000 sequences, “Z-score” has its median near -0.37; the highest 2% begin near 3.1. This is one part of a sample in which the highest values are shown more often than they occur.
Tested on: RBM10 RRM1-ZnF-RRM2 (GST-tagged construct)
Experiment: RNAcompete 7-mer binding Z-score; higher = stronger binding preference
Experimental: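 RNAcompete: 20 pmol GST-tagged RBM10 RNA-binding constructs were incubated with a designed RNA pool of about 241,000 sequences up to 41 nt (1.5 nmol) on glutathione beads for 30 min at 4 °C and washed. Bound RNAs were identified by microarray hybridisation. Each RNA 7-mer is scored by a one-sided Z-score of its enrichment, computed over probes that contain the 7-mer within longer pool sequences.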

Sequence	RNAcompete 7-mer binding Z-score
UGGAAGU	1.6
CAAGGGU	2.85
CAAAGGU	1.62
GGGUAGA	3.84
GAUUGGC	0.927
UCGGGAA	1.4
AUAUACC	-0.628
AAGAGGU	1.66
UGGGAAA	2.49
ACAGGAG	2.7
GGACGGC	1.05
GGUUAGC	1.03
GAUAGGA	3.17
GAGGGAA	3.6
CCUACAG	-0.752
AUGGGAA	4.29
CGCAAAG	-0.22
CUAAUGC	-0.795
CAAGUGA	0.228
GGUGGUG	3.25
GAGUGGA	3.07
GCAUCGA	-0.22
CUAUCGA	-0.781
CAGGGUG	2.84
GAGGGAG	3.04

Sequence	RNAcompete 7-mer binding Z-score
UAGGUAA	1.96
AGAGACC	-0.774
CUGGGGG	1.81
GGGCGAC	1.94
UAGGGCA	2.23
CUGGUGG	1.22
GCAGGGG	3.15
GGAGGGA	3.6
AGGGUUU	2.4
AGAAGAA	1
CCUCGGC	-0.701
UAGAAGG	3.2
UAUUCAA	-0.606
UCCCCAA	-0.639
CCGCAUA	-0.817
AGAGAGG	1.58
UCGUGGG	2.23
UAUGGGC	1.64
AAUAUAC	-0.26
GAAAGGU	4.42
CAGGGUA	2.88
ACAAGGA	1.94
AGGGUAG	3.71
AAGGUAG	3.82
AUUAAUA	-0.544

Sequence	RNAcompete 7-mer binding Z-score
UUUGCCG	-0.766
CGCUGGA	-0.027
CACGGGA	1.66
CCCACCC	-0.337
AAGAAGA	1.03
ACGGGGC	2.37
CGCAUUC	-0.723
UGGGGUC	2.62
AAGGUUU	2.37
UAGGAAA	1.6
GGUGCGA	1.58
GUGUGGG	3.75
UGGAGGG	4.26
GAGGUGC	1.65
GGGGUUG	3.23
CUUUCGC	-0.967
AAGGGCG	3.12
GUGGCGC	1.46
AUUAUCG	-0.402
UGGCACA	0.497
GUCAGAG	0.406
CCGGACC	-0.712
UAAAGGG	2.65
CGAGGGG	3.29
UGUGGGC	1.83

Sequence	RNAcompete 7-mer binding Z-score
CAGGAAA	1.26
AUAAGGG	3.85
CUGGGAA	1.36
AGGGUGG	3.88
AGCGCUG	-0.0889
AGGAAGA	1.64
UGGGGCA	3.52
GCGUGUC	-0.235
UCAGCUU	-0.905
GUGGGAC	2.4
GUUAGGU	1.89
AAAGGAA	3.51
AUCGGCG	0.337
ACCUCUG	-0.814
GUGAGGG	4
CUAGGGA	1.6
CUCCGAC	-0.664
GUGGGAG	3.99
AGCGGGU	3.01
AGAAAAU	0.0859
GCGGGUG	2.75
AUCAGCA	-0.395
UAAGGCU	0.224
GGGGGUA	3.52
UCCCCCU	-0.566

Sequence	RNAcompete 7-mer binding Z-score
AUAUAAU	-0.366
UGGUAGA	1.89
CGGCACA	0.133
CACGAAA	-0.366
GAUGGGU	3.01
GAUCGCG	-0.0925
GGGGAGU	2.86
GAGCGAC	0.177
GGAGAGA	1.26
CGAUUUA	-0.704
UGUGACC	-0.176
UGGGAUG	3.22
GAAUGGA	3.56
ACGAAUA	-0.238
GGUGUGG	3.86
GUGGGGA	4.25
ACGGGUA	2.22
AACUUUA	-0.679
UCUGUGG	0.199
UUAGAGG	1.24
AGACCGG	-0.366
ACAGAUC	-0.508
UAUCACG	-0.435
GAAGUCG	0.428
GAAAUCU	-0.46

Sequence	RNAcompete 7-mer binding Z-score
UGGGUAG	3.34
CGCCGAA	-0.646
AGUCCAA	-0.464
CAUUCUA	-0.821
AAAAAAA	-0.49
AGUGGCA	1.68
CGGGUGG	3.24
AUGACUA	-0.347
UGGGGUU	2.78
AGUAUAU	-0.351
CAUGCAA	-0.289
CCCAGCU	-0.657
GGGGAGA	2.53
UGGUUAG	1.94
GAGAGGG	2.75
AGGUUUC	0.184
GACGAGA	0.691
UGUGGGU	2.9
CGGAUGG	1.87
CGCGAGG	0.833
AAGGGAA	4.17
GCGGGGG	3.51
AUUGUGA	0.108
UCUUAUU	-0.803
CGGUAGU	0.37

Sequence	RNAcompete 7-mer binding Z-score
AUGGUGA	2.09
UGUGGGA	2.96
CGGGGAG	2.54
GAUCCAG	0.0641
GGGGGGU	3.13
GGAGGAG	2.84
CACUUCC	-0.868
GAGUGGU	2.52
UGGGAAG	3.99
GGAUGGC	2.46
AGGGAUG	4.22
GUGGAAA	2.46
UCGCGCA	-0.595
UGGCGGU	1.54
UGAAGGG	3.56
UAGGAGA	1.78
UAGGAGC	1.74
UGGAAAG	2.78
GUCGCGU	-0.0124
AUGCAUC	-0.362
AAGGAUG	3.89
GCUUCCG	-0.799
UGGGUGG	4
AGUGGGG	4.66
AGUCGCA	-0.122

Sequence	RNAcompete 7-mer binding Z-score
AGCGGGG	3.96
CGUAAAG	-0.0743
ACCUCCG	-0.737
CUUAAUC	-0.905
CCAGGGG	1.43
UUGUCAA	-0.741
GCGGGGA	3.23
AAUUGUG	-0.00512
UCGGUUG	0.286
GUGUGGU	1.87
CGGUGUA	0.873
UCGUGCG	-0.027
UGGGGAG	3.37
GAGGAUA	2
AUGAGGC	1.35
GUGGAGG	4.09
AUUCCGG	-0.559
UGGGUGA	3.5
AACAAAG	0.355
CGAUUGG	0.825
CGGUGAA	0.723
GAAGGAU	3.32
GAAGGCG	2.66
GCGGGAG	2.64
GGUGAGG	4.3

Sequence	RNAcompete 7-mer binding Z-score
GGGGAUU	2.36
AAGUUUU	-0.329
AAAAUUU	-0.544
CCGGGUG	1.62
UUGGUGA	1.39
UGAUUGA	0.00216
UUGAGGC	0.341
AUUGGGU	2.74
GACUGUG	-0.198
UGUGGUA	0.833
ACUGCCC	-0.439
UGAAUGG	2.22
AGGGGCA	2.36
UGUAGGA	1.9
CGGGAAG	2.07
UUGGGUA	1.95
CAUGGGG	2.51
UGGAUGA	1.82
CAAAGGG	2.78
AGGGGUA	3.66
AUAGGGG	4.15
UGAGGAG	1.94
CGCGAAC	-0.435
CCGGGGA	1.12
GCAAGUG	0.709

Sequence	RNAcompete 7-mer binding Z-score
GGCUCAA	-0.122
UGGUGUG	2.21
GAUGGUG	2.77
GGGGUGU	3.53
UCCUUAA	-0.715
AACGGGA	3.38
CAAUGGA	1.4
AUAAGGU	1.74
GGAGGGC	3.27
CUGUGGG	1.63
AGGGUCA	1.51
GAUUGCC	-0.672
AAUGGGG	4.38
AGUGGUG	2.24
GUGUGGA	2.7
AUGUAAC	-0.147
CGGCUGA	-0.0306
GUUGCCG	-0.216
AUAGGUG	2.41
GAAGUGU	1.09
UAGAAGU	0.319
UUUGAUC	-0.719
GAGCGAG	3.3
AGGGUUA	3.86
GGGGAUG	3.68

Sequence	RNAcompete 7-mer binding Z-score
CAGGGUU	2.05
UAAGGAA	1.66
GAAAAUG	1.46
GGGUGAG	4.12
UGUCAGA	-0.402
AACAGGG	3.73
GGAAAAA	1.95
AUCUACU	-0.806
GUAGGGU	4.48
AGGGCUA	1.17
UGGCUUU	-0.464
GGAGUCA	1.05
CAAGGAU	1.42
AUAAGAA	0.177
AAAAAGG	2.19
GUCAGUU	-0.289
UGAAGGU	2.14
CACAGGG	2.49
GCAUUUA	-0.661
UGGGUUA	2.83
AGGGAGU	3.13
AGAUAAG	0.989
CAGCGGG	2.5
UCGUUCA	-0.508
ACCCAGC	-0.785

Sequence	RNAcompete 7-mer binding Z-score
AUGGGCU	1.51
AGAUGGA	2.92
AACGGAA	1.91
UGAUCCA	-0.515
GUGGUAG	2.26
AUUCUCC	-0.679
CGUGGUG	1.44
UGGGAGG	4.58
GUAAGGG	3.65
UCAUGGG	1.19
ACUUUGG	-0.351
UAGGGGA	3.81
CGGGUUU	1.01
CAGUCUU	-0.857
UAGAGGG	3.16
CCAUUGG	-0.53
GUUGCAU	-0.227
AGGUUGG	2.71
GAAGGUU	2.96
GCUAAUA	-0.282
GGACCGU	0.0532
UAAGGUU	1.74
AAGGGAC	3.43
AAUAGAG	0.742
CUGGGUG	1.82

Sequence	RNAcompete 7-mer binding Z-score
AAGGUAU	2.03
GCUUGUG	-0.479
GCGGUGA	1.39
AGGGGGA	2.14
UGCGGUC	-0.00512
GGGAAUU	1.91
CCGGUGC	-0.136
GCAGGGA	2.94
UCUCGGA	-0.329
AACGGGG	3.65
AACAUGC	-0.435
GCGAGGA	2.06
AGGGAAU	3.2
CUAGAUU	-0.661
UUAAAGC	-0.439
GUGGCCA	0.403
GAUGGGA	3.8
AAUGGGC	2.92
GGAAUGU	1.58
AGCGGGC	1.57
UGGGAUA	2.85
AAGGGCC	1.53
GUCCUGC	-0.606
AUGGAAC	2.02
GUAAAGG	3.36

Sequence	RNAcompete 7-mer binding Z-score
AGGGUAC	2.7
AAGUUGC	-0.293
UGGGUAA	2.38
UGUUGUU	-0.286
AAAGGUG	3.5
UGAGGGG	3.5
CAGGGGU	2.91
AUAUUAG	0.0313
UAAUGGA	1.64
UUGGGCG	2.45
UCGGGUA	1.57
UGGGGUG	4.14
UGUAGGG	3.34
CAAAGGA	1.34
GAGAAGA	1.04
AGGGUGC	2.43
CGGGGUA	3.42
GAUCGCU	-0.697
ACCAGUC	-0.602
CUAGUGC	-0.486
UGUGGAG	2.47
CCAUAGA	-0.464
CGCCUCA	-0.748
AAGGAAU	2.34
AGUAAGG	3.47

Sequence	RNAcompete 7-mer binding Z-score
GUGGGGG	4.18
GCUGGGU	1.78
GAGGGUA	4.4
CGCCUGG	-0.482
GGAGGGG	4.18
GUUGAGU	0.57
GCGCGGC	0.811
GACUCCA	-0.704
CCUACGG	-0.446
AGUUUUG	-0.0707
AGAAGCU	-0.508
AUGGAAG	3.16
GGGUAAC	2.47
AGGGAUA	4.38
CUCCGUC	-0.894
AAGAUAA	-0.0233
UUCCGGG	0.341
GGGAUAG	3.83
